The list is not random: actives were taken first. Their share in the collection is about 9.4%.
NPC1 prom act – qHTS Assay for NPC1 Promoter Activators; Huh7 NPC1 promoter luciferase reporter, 24 h; Potency, µM (top dose mostly 9.22 µM), inactives show at the highest dose activation, usual class: activators; hit rate 2.4% among 320,000; AID 485313, 2010; further: % of control where 0% means no effect; nearly all actives have a fitted effect of over 60% in size
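Luciferase expression driven by the NPC1 promoter was measured in stably transfected Huh7 cells after a 24 h compound incubation, using a luciferase reagent and a luminescence read.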
FLuc counter – qHTS profiling assay for firefly luciferase inhibitor/activator using purifed enzyme and Km concentrations of substrates (counterscreen for miR-21 project); purified FLuc, Km substrates, luminescence inhibition; Luciferin 4-monooxygenase (Photinus pyralis), P08659; hit rate 6.9% among 360,000; Potency, µM (highest dose often 57.5 µM), inactives show at the highest dose activity change, negative = inhibition, most hits filed as inhibitors;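 further: plate controls were vehicle for no effect and reference inhibitor for full effect; nearly all actives have a fitted effect of over 55% in size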
Target sequence (P08659 whole entry, looked up): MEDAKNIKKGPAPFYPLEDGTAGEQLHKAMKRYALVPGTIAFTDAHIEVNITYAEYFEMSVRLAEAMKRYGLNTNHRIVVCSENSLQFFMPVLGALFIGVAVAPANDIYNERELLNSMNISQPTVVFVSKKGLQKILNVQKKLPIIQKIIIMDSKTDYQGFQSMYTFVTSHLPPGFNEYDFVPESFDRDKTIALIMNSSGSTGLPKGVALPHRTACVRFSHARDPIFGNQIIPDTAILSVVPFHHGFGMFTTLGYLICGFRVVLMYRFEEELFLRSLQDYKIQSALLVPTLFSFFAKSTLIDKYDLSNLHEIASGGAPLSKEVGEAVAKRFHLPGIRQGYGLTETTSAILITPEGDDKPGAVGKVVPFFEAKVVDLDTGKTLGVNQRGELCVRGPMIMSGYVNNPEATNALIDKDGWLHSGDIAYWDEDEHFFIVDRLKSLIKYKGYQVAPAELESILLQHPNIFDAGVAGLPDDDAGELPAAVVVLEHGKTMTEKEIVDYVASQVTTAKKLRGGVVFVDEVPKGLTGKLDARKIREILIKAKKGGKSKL
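Purified P. pyralis luciferase, 10 nM final, with Km-level 10 uM D-luciferin and 10 uM ATP in 50 mM Tris acetate pH 7.5, 10 mM Mg acetate, 0.01% Tween-20, 0.05% BSA; 6-point qHTS titration about 60 µM downward; luminescence read.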
ELG1 DNA repair – qHTS screen for small molecules that inhibit ELG1-dependent DNA repair in human embryonic kidney (HEK293T) cells expressing luciferase-tagged ELG1 | HEK293T ELG1-luciferase reporter, luminescence, 16 h; DNA damage induced by 5-fluorouridine | Potency, µM (top dose mostly 46.1 µM), without a hit: top-dose activity change, negative = inhibition, actives largely listed as inhibitors | hit rate 2.3% among 330,000; further: on the % scale 0 is the no-effect control and ±100 the full control effect; nearly all actives have a fitted effect of over 55% in size
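Luminescence from the luciferase reporter, measured 30 min after ONE-Glo reagent at room temperature, was the read-out. Beforehand, 2,000 cells per well were exposed for 16 hr at 37 °C to 5-fluorouridine together with compound or vehicle.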
Rab9 prom act – qHTS Assay for Rab9 Promoter Activators | hit rate 2.8% among 320,000 | Potency, µM (titrated, usually from 9.22 µM), inactives show at the highest dose activation, negative = inhibition, usual class: activators | AID 485297, 2010 | Huh7 Rab9 promoter-luciferase reporter, luminescence, 24 h; further: % of control where 0% means no effect; nearly all actives have a fitted effect of over 60% in size
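Measured in stably transfected Huh7 cells bearing a Rab9 promoter–luciferase construct: 24 h compound treatment at 37 °C, followed by luminescence detection.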
ELG1 genotox – qHTS screen for small molecules that induce genotoxicity in human embryonic kidney (HEK293T) cells expressing luciferase-tagged ELG1. hit rate 1.3% among 330,000. HEK293T ELG1-luciferase reporter, luminescence, 16 h. Potency, µM (titrated, usually from 46 µM), for inactives: at the top dose activity change, positive = activation, most hits filed as activators; further: % of control where 0% means no effect; nearly all actives have a fitted effect of over 60% in size
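Genotoxicity was scored as increased ELG1-luciferase reporter signal, measured by ONE-Glo luminescence (30 min, room temperature). Compound or vehicle exposure of the HEK293T reporter cells lasted 16 hr at 37°C.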
SMN2 splice enh – qHTS Assay for Enhancers of SMN2 Splice Variant Expression; Potency, µM (doses to about 46.1 µM), for the others: at the highest dose activity change, positive = activation, hits mostly activators; HEK293 SMN2-luciferase splicing reporter, luminescence, 30-36 h; hit rate 2.8% among 210,000; further: % of control where 0% means no effect; nearly all actives have a fitted effect of over 55% in size
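HEK293 cells carry an SMN2 […]–luciferase reporter in which exon 7 inclusion puts luciferase in frame. Cells were plated 10-12 h before compound addition, then incubated 30-36 h at 37C. ONE-Glo luminescence was read; sodium butyrate at 4.5 mM final served as control.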
Starred values were filed as active, the others as inactive; ? = inconclusive; · = no result shown; [ ] = another dose, or the depositor's remark. The call rests on the fitted dose curve; in most records, active means well fitted curve in the direction sought with a large enough effect; inconclusive means small, poorly fitted or top-dose-only effect, or another doubt; inactive means no such curve, though single readings can be large; an effect the other way counts as inactive or inconclusive. Potency means the concentration at half of the fitted maximal effect.

SMILES | NPC1 prom act | FLuc counter | ELG1 DNA repair | Rab9 prom act | ELG1 genotox | SMN2 splice enh
COc1ccccc1C(=O)c1c(N)c(-c2nc(-c3ccccc3)cs2)c2ccccn12 | · | -5% | · | · | · | 2%
Cc1cc(C(=O)O)c(C)n1-c1ccccc1 | 4% | 5% | -3% | -1% | 1% | -10%
CNc1nnc(-c2ccc(OC)cc2)s1 | 2.8µM* | 12µM* | ? | 3.2µM* | 16µM* | 13µM*
Cc1cc(-c2ccc(S(=O)(=O)NCc3ccccc3Cl)s2)on1 | · | -13% | · | · | · | ·
CCC(=O)OCC(=O)C1(OC(=O)CC)C(C)CC2C3C(Cl)CC4=CC(=O)C=C[C@@]4(C)C3C(O)C[C@@]21C (some centres undefined) | · | · | · | · | · | -26%
Cc1nnc(SCC(=O)Nc2ccc(N(C)C)cc2)[nH]c1=O | · | -16% | · | · | · | 5%
CCC(=O)Nc1cc(-c2nc3ccccc3s2)c(Cl)cc1Cl | · | -4% | · | · | · | 6%
COc1ccc(-c2csc(-c3ccc(C(=O)O)cc3)n2)cc1 | 0.32µM* | 0.95µM* | ? | 0.13µM* | 6% | 2µM*
O=C(/C=C/c1cccs1)NC(=S)Nc1ccccc1 | 19% | 27µM* | ? | ? | 1% | 15%
Cc1ccnn1CC(=O)N/N=C/c1ccc([N+](=O)[O-])s1 | -5% | 4% | 13µM* | -4% | -11% | ·
O=C(CSc1nnc(-c2ccccc2Cl)o1)Nc1ccccn1 | ? | -16% | ? | 0.56µM* | ? | ·
CCn1c(C(=O)NCCc2ccc(OC)c(OC)c2)cc2sc(Cl)cc21 | · | ? | · | · | · | -43%
COc1cccc(Nc2nc(-c3cccnc3)cs2)c1 | ? | 4.8µM* | ? | ? | ? | ·
Cc1ccccc1OCC(=O)N/N=C/C=C/c1ccccc1 | 0% | -9% | 4% | -5% | 3% | 11%
CCOc1ccc(NC(=O)Nc2nnc(N3CCCCC3C)s2)cc1 (centres undefined) | · | -2% | · | · | · | ·
Cc1ccc(C(=O)NCC(=O)OCC(=O)c2ccc(C)c([N+](=O)[O-])c2)cc1 | 0% | 2% | 13% | 5% | 1% | 7%
O=C(Nc1ccccc1F)c1ccc(-c2cccc([N+](=O)[O-])c2)o1 | ? | 13µM* | ? | ? | ? | ·
CCOc1ccc(C(=O)Nc2ccc(S(=O)(=O)N3CCOCC3)cc2)cc1OCC | 15% | 0% | 0% | 1% | 3% | -6%
Clc1cnc(N/N=C/c2cccs2)c(Cl)c1 | 2.2µM* | 9.5µM* | ? | 4µM* | ? | ?
CCOC(=O)Cn1nc(C)c(NC(=O)COc2ccc(Cl)cc2C)c1C | · | -9% | · | · | · | -52%
Cc1cccc(C[C@H](C(=O)O)N2C(=O)c3ccc(C(=O)O)cc3C2=O)c1 | -1% | 0% | · | -9% | · | ·
COc1ccc(C(=O)Nc2ccccc2C(=O)NC(Cc2c[nH]c3ccccc23)C(=O)O)cc1 (centres undefined) | 2% | 15µM* | 16% | -3% | 3% | -10%
COc1ccc(NC(=O)N2CCN(S(=O)(=O)c3ccc4c(ccn4C)c3)CC2)cc1OC | · | 0% | · | · | · | ·
O=C(CC(c1ccccc1)c1ccccc1)Nc1ccc(Cl)cn1 | -4% | 4% | 12µM* | -4% | -2% | -9%
CCCC(c1cc(C(C)(C)C)c(O)cc1C)c1cc(C(C)(C)C)c(O)cc1C | · | · | · | · | · | -22%[9.22 µM]
SMILES | NPC1 prom act | FLuc counter | ELG1 DNA repair | Rab9 prom act | ELG1 genotox | SMN2 splice enh
COCCCNC(=O)c1ccc(-n2nc(C(F)(F)F)cc2-c2cccs2)cc1 | 0% | 3% | ? | -6% | -20% | -48%
COC(=O)c1cc(C)[nH]c2c(C)cc3nc4ccccc4c3c12 | 2% | -9% | 18µM* | 0% | -10% | ·
CCCCOC(=O)Sc1nc2ccccc2o1 | -2% | 15µM* | -29% | -11% | -7% | 13%
COc1ccc(-c2cc(C(=O)Nc3ccc(OC)cc3OC)no2)cc1 | 1% | -3% | 4% | 2% | -1% | ·
COc1cccc(C(=O)NC(=O)Nc2cc(C)[nH]n2)c1 | 2µM* | 9.5µM* | ? | 1.6µM* | ? | ·
O=C(Nc1ccc(N2CCN(C(=O)c3ccc(Cl)cc3)CC2)cc1)c1cccs1 | -3% | 3% | 3% | -9% | 3% | ·
O=C(/C=C/Sc1ccccc1)c1ccc(Cl)cc1 | 4% | 1.1µM* | -11% | 2% | ? | 8%
CC(C)COC[C@H](CN(Cc1ccccc1)c1ccccc1)N1CCCC1 | · | · | · | · | · | -11%[20.6 µM]
O=C1OC(Cc2ccccn2)C(O)=C1C1=NCCCCN1 (centres undefined) | 2.2µM* | ? | ? | 2.2µM* | ? | 10µM*
O=C(Nc1ccc2nc(SCC(=O)N3CCOCC3)sc2c1)c1ccc(F)cc1 | · | 21µM* | · | · | · | ·
O=C(Nc1nccs1)c1cncc(Br)c1 | ? | ? | ? | 4µM* | 7% | 11µM*
O=C(Nc1cc(Cl)ccc1N1CCOCC1)c1ccco1 | -2% | 2% | -2% | 0% | 1% | ·
COC(=O)c1cn(NC(=O)C2CCCCC2)c(=O)c2ccccc12 | 2% | 3% | 17% | 6.3µM* | -6% | -2%
COc1cccc(C(=O)N(Cc2ccco2)c2ccccn2)c1 | · | -7% | · | · | · | ·
Cc1ccc2[nH]c(=O)c(CN(CCc3ccccc3)C(c3nnnn3Cc3ccco3)C(C)C)cc2c1 (centres undefined) | -3% | 5% | 18µM* | -1% | -9% | ·
CCCN(C(=O)Cn1nc(Cc2cccnc2)c2ccccc2c1=O)c1ccc(C(C)C)cc1 | · | -10% | · | · | · | -10%
O=C(CCC(=O)NNC(=O)c1ccc(Cl)cc1Cl)NCc1ccccc1 | -1% | 1% | 25% | 3% | 1% | ·
